Experimental data taken from the supplement of paper PMC9948646.

Test system: gramicidin D channels in DC22:1PC lipid vesicles (bilayer-modifying potency)
Assay: initial Tl+ fluorescence quench rate relative to no-drug control (NormRate, gramicidin monomer-dimer shift) (ratio (fold of control)); higher = stronger bilayer-modifying effect (equilibrium shifted toward conducting dimers), active = 1.5 or more
Conditions: 10 µM; lipid concentration 50 µM; temperature: 25 °C
Protocol: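 Stopped-flow fluorescence quench assay: ANTS-loaded DC22:1PC large unilamellar vesicles doped with gramicidin D (1:2000), 50 µM lipid, equilibrated 10 min with 10 µM drug (0.1% DMSO), mixed with Tl+ quench buffer at 25°C. Initial quench rate (Tl+ influx) was fitted with a modified stretched exponential and normalised to the no-drug control rate (NormRate); duplicates from two independent LUV preparations (triplicates for 7 drugs).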

Initial Tl+ fluorescence quench rate, active:
O=C(Nc1ccc(F)c(-c2nc3cc(-c4ccccc4)cnc3[nH]2)c1)N1CCCC1 1.72
O=C(Nc1ccc(C(F)(F)F)c(C(F)(F)F)c1)c1cc(Cl)ccc1O 2.9
COc1cccc(OC)c1C(=O)Nc1ccc(Cl)c(-c2nc3ccccc3s2)c1 3.12
C[C@H](C(N)=O)N1CCCC[C@@H]1c1ccc(OCc2cccc(F)c2)cc1 2.68
CNC(=O)CNc1nc(-c2ccccn2)nc2scc(-c3ccccc3)c12 5.21
CC(C)n1ncc2c(C(=O)NC[C@H](c3cccs3)N3CCOCC3)cc(-c3ccccc3)nc21 2.74
COc1ccc(OC)c(NCc2ccc3nc(N)nc(N)c3c2Cl)c1 1.54
O=C([C@@H](c1ccc(Cl)cc1)c1cccnc1)N1CCN(c2ccc(C(F)(F)F)cc2)CC1 10.5
Cc1ccc(NC(=O)c2nc[nH]c2C(=O)Nc2nc3ccccc3[nH]2)c(C)c1 1.88
CS(=O)(=O)c1ccc(C(=O)N(C[C@H]2CCCO2)c2nc3ccccc3s2)cc1[N+](=O)[O-] 2.09
COC(=O)c1c(NC(=O)c2c(F)c(F)c(F)c(F)c2F)sc2c1CCCCC2 1.72
CC(C)(C)OC(=O)N1CCN(c2cc(-c3ccc(Oc4ccccc4)cc3)n[nH]2)CC1 3.47
CC1=Nc2ccc(Cl)cc2[C@](O)(c2ccc(C)cc2)N1CCN1CCCCC1 1.66
Cc1ccc(NC(=O)C[C@@H]2COc3ccccc3O2)cc1Cl 2.24
C[C@@H](c1cc(Cl)cc(Cl)c1)N(C)c1ncc2c(N)nc(N)nc2n1 2.71
CNC(=O)[C@@H]1Cc2c([nH]c3cc(Cl)ccc23)C2(CCN(CCc3ccccc3)CC2)N1 2.52
Cn1ccnc1CNCCS(=O)(=O)c1cccc(Nc2ccc(-c3cccc(F)c3)cn2)c1 2.38

Initial Tl+ fluorescence quench rate, inactive:
CC[C@H](NC(=O)c1ccccc1NC(=O)c1ccc(C)cc1)C(=O)OC 1.32
N#Cc1nc(-c2ccccc2)oc1S(=O)(=O)c1ccc(Cl)cc1 1.12
Cc1ccc2[nH]c3c(NCCN(C)C)ncnc3c2c1 1.05
Cc1ccc2[nH]c([C@H]3CCCNC3)c(-c3ccncc3)c2c1 1.42
COc1ccc(N(CCc2cccc(C)n2)C(=O)C2CCCCC2)cc1 1.41
CCCCN(CCCC)c1c(C#N)cc(S(=O)(=O)Nc2ccccc2)cc1C#N 1.1
Cc1ccc(S(=O)(=O)N2CCN(C(=O)c3cc(-c4ccccc4)[nH]n3)CC2)cc1 1.38
COc1cc(C2=NCCN2)cc2cc(-c3ccc(C4=NCCN4)cc3)oc12 1.1
CNC(=O)c1nn(C)c2c1C(C)(C)Cc1cnc(Nc3ccc(N4CCN(C)CC4)cc3)nc1-2 1.04
COc1cc2ncnc(NC3CCN(Cc4ccccc4)CC3)c2cc1OC 1.04
CC(=O)NC[C@H]1CN(c2ccc(N3CCSCC3)c(F)c2)C(=O)O1 1.09
COc1ccc(-c2nc(-c3cccc(NC(=O)Cc4ccc(F)cc4)c3)no2)cc1OC 1.47
COc1cccc(-c2cc3c(Nc4cccnc4)nccc3[nH]2)c1 1.5
CC(C)(C)c1cc(C(=O)Nc2cccnc2)cc(C(=O)Nc2cccnc2)c1 1.39
Cn1c(=O)c2c(S(C)(=O)=O)snc2n(C)c1=O 1.19
O=C(c1ccc(F)cc1)N(CCNc1ccccc1)c1ccccc1 1.36
O=C(Nc1nnc(S)s1)c1cc(Br)ccc1Cl 1.2
Clc1ccc(Cl)c(CO[C@H]2CCCC[C@@H]2n2ccnc2)c1 1.09
COC(=O)Nc1nc2cc(C(=O)c3ccccc3)ccc2[nH]1 1.04
Cc1cc(OCC(=O)NCc2ccccc2)c2cc(Br)ccc2n1 1.45
COc1ccc(Nc2ccccc2NC(=O)c2ccc(O)nc2)cc1 1.03
C[C@@H](C(=O)N1CCCC1)N1CCN(S(=O)(=O)c2ccc(C(C)(C)C)cc2)CC1 1.15
CC(C)c1ncc(-c2ccncc2)c([C@H]2CC[C@H](CNC(=O)c3cccnc3)CC2)n1 1.02
